Experimental findings from paper PMC5540273 (PLoS ONE, 2017) are described below.

Molecules are shown by their SMILES.
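Also: kd values determined as follow-up on hits from a single-replicate KINOMEscan panel screen.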

The first test relates to CDKL2.
In general, Kd refers to the constant that tells how readily two partners part at equilibrium. The low end stands for a tighter complex, the high end for a looser complex. In turn, `O=C(Nc1n[nH]c2nc(-c3nccs3)c(Br)cc12)C1CC1` [SB-742251] registered a dissociation constant (Kd) of 480 nM.
Still for that read-out and setting: for `O=C(Nc1n[nH]c2nc(-c3nccs3)c(Br)cc12)C1CCCC1` [SB-742609] the value was 500 nM; for `O=C(Nc1n[nH]c2cc(-c3cccc(F)c3F)ccc12)C1CC1` [SB-733894], 300 nM.

The test system of another test is CIT.
`O=C(Nc1ccccc1)Nc1cccc(Oc2ccc3nccn3n2)c1`: binding was characterised by a dissociation constant (Kd) of 1.1 nM.
Compound `Cc1ccc(NC(=O)Nc2cccc(Cl)c2)cc1-c1ccc(C(=O)Nc2ccncc2)cc1` [GSK1398468] showed a Kd of 150 nM.
`Cc1cccc(-c2nc(Nc3ccncc3)c3ccccc3n2)n1` [GW855857] showed a Kd of 440 nM.

The next test concerns CLK3.
In the case of `COc1cc2nccc(Nc3ccc(NC(=O)c4ccc(C)cc4)c(O)c3)c2cc1OC.Cl` [GW440132], the Kd is greater than 10000 nM.
For the compound `COc1ccc(Nc2nccc(NCCNC(=O)Nc3ccccc3F)n2)cc1` [GSK1379901], the Kd is greater than 10000 nM.
Turning to `Cn1cncc1-c1ccc2ncnc(Nc3ccc(OCc4ccccc4)cc3)c2c1` [GW320571], the Kd is greater than 10000 nM.
